The whole screen tested about 52,000 compounds, of which about 1,700 (3.3%) were called active. Many of the other results were omitted from the sample, so actives are more common in it than they were. Unmarked numbers belong to inactive results. No stated cut-off is given here; in the data, active means survival mostly below about 52% (no sharp cut-off); inactive means mostly above about 56%.

The text below walks through data of PubChem BioAssay AID463173 (ICCB-Longwood Screening Facility, Harvard Medical School, 2010).

The assay deals with Wild type. As to the kind of experiment: S. aureus survival, RN4220 and DeltatarO strains – OD600, teichoic acid synthesis inhibitors, primary screen (AID 463173). As to conditions: S. aureus RN4220 wild type/DeltatarO growth, OD600, 18 h, active compounds read low, screened at 18.75 µg/mL (by protocol).
Regarding `Cc1cc(N2CCCCC2)nc2ccc(NC(=O)c3cccc(F)c3)cc12`, the survival was 46%.
For the compound `CCOc1ccc(N2CC(c3nc4ccccc4n3CCOc3ccc(CC)cc3)CC2=O)cc1` (centres undefined), the survival is 79%.
To `Cc1ccn2c(Nc3ccccc3C)c(-c3ccccn3)nc2c1` belongs 24% (active); to `O=C(CN1C(=O)COc2ccc(S(=O)(=O)N3CCCCCC3)cc21)NCCc1ccccc1`, 92%.
With `COc1ccc(-c2nc3ccccc3o2)cc1NC(=O)c1ccc(-c2ccc(Br)cc2)o1`, the survival was 73%.
On to `Cc1ccc2nc(Cl)c3cc(C(=O)N(C)C4CCCCC4)sc3c2c1`, for which the survival is 35%.
The value for `COc1ccc(Nc2nc(-c3ccccc3F)nc3ccccc23)cc1OC` was 71%; that for `CCc1nc(SCc2ccccc2)[nH]c(=O)c1C` was 102%; that for `CCOc1ccc(-c2nc3c(c(SCC(=O)N4CCCCC4)n2)Cc2cccc(OC)c2O3)cc1` was 75%.
`COc1ccc(NC(=O)c2nc(S(=O)(=O)Cc3ccc(C)cc3)ncc2Cl)cc1`: the survival is 81%.
The value for `CC1=CC(C)(C)Nc2ccc(OC(=O)c3ccco3)cc21` was 125%; that for `CCOC(=O)C1CCN(c2cc(C)c(C#N)c3nc4ccccc4n23)CC1` was 99%.
The value for `COc1ccc(-c2[nH]ncc2C(=O)NCc2cccc(F)c2)cc1` was 78%; that for `CCOC(=O)c1cnc2c(C)c(Cl)ccc2c1Nc1ccc(C)cc1C` was 140%.
To `Cc1ccc(S(=O)(=O)NCC(c2ccc(N(C)C)cc2)N2CCOCC2)cc1` (centres undefined) belongs 65%; to `CC(C)Sc1nc2sc3c(c2c(=O)n1Cc1ccccc1)CCCC3`, 5% (active); to `COC(=O)C1=C(C)N(c2ccc(N(C)C)cc2)C(C)=C(C(=O)OC)C1c1ccccc1`, 101%.
For the compound `Cc1ccc(-c2noc(CCC(=O)N(C)c3ccccc3F)n2)cc1`, the survival was 4% (active).
The value for `COc1ccc(-c2nnc(SCc3cccc(Cl)c3)o2)cc1` was 13% (active); that for `Cc1cn(C)c(CC(=O)Nc2cccc(Cl)c2C)c1C(=O)O` was 124%; that for `Cc1ccc(NC(=O)CSc2nc3ccccc3nc2N2CCOCC2)cc1` was 59%.
With `CCC(C)NC(=O)c1cc2n(n1)CCCN(Cc1ccc(C)cc1)C2=O` (centres undefined), the survival is 88%.
To `CCCCNC(=O)c1[nH]c2ccccc2c1Sc1ccc(C)cc1` belongs 83%; to `COC(=O)c1ccc(NC(=O)CC2C(=O)N(c3cccc(OC)c3)C(=O)N2C(C)C)cc1` (centres undefined), 78%; to `CCOC(=O)c1ccc(N2C(=O)c3n[nH]c(C)c3C2c2ccc(C(C)(C)C)cc2)cc1` (centres undefined), 81%.
`CSc1ccc(C(=O)Nc2ccc(-c3nc4ccccc4s3)c(O)c2)cc1`: the survival was 0% (active).
To `CC(NC(=O)c1ccccc1)c1n[nH]c(=S)n1C` (centres undefined) belongs 109%; to `CC(OC(=O)c1cc2sccc2n1C)C(=O)NCC1CCCO1` (centres undefined), 107%.
The value for `Cc1ccc([N+](=O)[O-])cc1NC(=O)CN(c1ccccc1)S(=O)(=O)N(C)C` was 69%; that for `CN(Cc1ccccc1)C(=O)CSc1nc(-c2ccc(F)cc2)cc(C(F)(F)F)n1` was -4% (active).
The value for `CCn1c2ccccc2c2cc(CN3CCN(Cc4ccccc4C)CC3)ccc21` was -1% (active); that for `CC1CCN(S(=O)(=O)c2ccc3nc(N4CCN(c5ccc(F)cc5)CC4)ccc3c2)CC1` was 92%; that for `Cc1ccc2nsnc2c1S(=O)(=O)NC(C)(C)C` was 96%.
For the compound `CC(=O)NC1N=C(C)N(c2ccccc2)C1=O` (centres undefined), the survival was 101%.
On to `CN1CCN(C(=O)c2cnn(-c3ccc(F)cc3F)c2C2CCN(C(=O)OC(C)(C)C)CC2)CC1`, for which the survival is 87%.
The value for `O=C(C1CCN(c2ncnc3c2nc2n3CCCCC2)CC1)N1CCN(c2ccccc2)CC1` was 71%; that for `Cc1ccccc1Nc1c(-c2ccc(O)cc2)nc2c(C)cccn12` was 68%; that for `COc1cccc(OCc2nc3ccccc3n2C)c1` was 84%.
To `Cc1ccc(N2CCN(S(=O)(=O)c3ccc4[nH]c5c(c4c3)CCCCC5)CC2)c(C)c1` belongs 135%; to `Cc1cccc(NC(=O)c2cc(-c3ccc4c(c3)OCCO4)on2)c1`, 78%.
To `Cc1ccc(C)c(CSc2nnc(C)n3c2cc2sccc23)c1` belongs 65%; to `COc1ccc(-c2nn(C)c3sc(C(=O)NCCN(C)C)cc23)cc1OC`, 82%.
With `Cc1ccc(OC(C)C(=O)NCC2(N3CCOCC3)CCCCC2)cc1C` (centres undefined), the survival is 86%.
To `CCOc1ccc(-c2nnc(SCC(=O)Nc3cccc(OC)c3)nc2-c2ccc(OCC)cc2)cc1` belongs -3% (active); to `COc1cc(OC)c(NC(=O)CC(c2cccs2)N2Cc3ccccc3C2=O)cc1Cl` (centres undefined), 101%.
The value for `CCOc1ccccc1NS(=O)(=O)c1cnc(N)nc1` was -3% (active); that for `CCc1ccccc1N(C)C(=O)c1cc2c(Cl)nc3ccc(C)cc3c2s1` was 0% (active).
The value for `COc1ccc(C)cc1NC(=O)N(Cc1ccc(C)o1)C1CCN(C(C)=O)CC1` was 0% (active).
In the case of `CN(C)c1ccc(CNC(=O)CCCn2ccc3cc(S(=O)(=O)N4CCCC4)ccc32)cc1`, the survival was 0% (active).
To `O=C(Nc1ccccc1F)C(Cc1ccccc1)N1Cc2ccccc2C1=O` (centres undefined) belongs 75%.
The value for `Cc1ccc2nc(CSc3nnc(NC(=O)COc4ccccc4)s3)cc(=O)n2c1` was 63%.
To `CC(=O)N1c2c(cc(Br)cc2S(=O)(=O)NCc2ccccc2Cl)CC1C` (centres undefined) belongs 73%; to `CCCCCNC(=O)C(=O)NCC(c1ccc2c(c1)OCO2)N1CCOCC1` (centres undefined), 68%.
Consider `COc1ccc(OC)c(CNC(=O)Cc2ccc(NC(=O)N3CCSc4ncccc43)cc2)c1`, for which the survival is 64%.
To `O=C(O)c1ccccc1NC(=O)N1c2ccccc2Sc2ccccc21` belongs 28%; to `CCOCCCn1c(SCC(=O)OCC)nc2c(sc3ccccc32)c1=O`, 136%; to `COc1ccc(NC(=O)Cn2c(=O)n(-c3cccc(C)c3)c(=O)c3c2c2cc(C)ccc2n3C)cc1Cl`, 86%.
To `CCC(c1nnnn1C1CCCC1)N1CCN(Cc2ccccc2)CC1` (centres undefined) belongs 104%; to `Cc1ccc(C)c(NC(=O)c2nnn(CC(=O)Nc3cccc(C)c3C)c2N)c1`, 88%; to `Cc1ccc(-n2c(SCC(=O)O)nc3sc4c(c3c2=O)CCCC4)cc1`, 73%.
To `O=C(NCCc1csc2nc(-c3ccc(F)cc3)nn12)c1ccco1` belongs 126%; to `CCn1ccc2cc(S(=O)(=O)N3CCC(C(=O)NCc4ccc(OC)cc4)CC3)ccc21`, -3% (active); to `CCOc1ccc(-n2c(=O)c3c(C)c(C)sc3n(Cc3ccccc3C)c2=O)cc1`, 89%.
As for `COc1cccc(NC(=O)NCc2ccc3c(c2)CCN3C(=O)c2ccccc2)c1`, the survival is 64%.
